Experimental data: the antibiotic and cytotoxicity screens of Wong et al. (2023)
Among all 39,000 compounds or so, about 3,300 (8.5%) were called active. Only a selection was taken, and actives are over-represented in it overall.

Test system: HepG2
Experiment: cytotoxicity call (relative viability < 0.9)
Conditions: 10 µM

SMILES | cytotoxicity call
COc1cccc(S(=O)(=O)N(C)C[C@@H]2Oc3c(NC(=O)Nc4cccc5ccccc45)cccc3C(=O)N([C@@H](C)CO)C[C@H]2C)c1 | active
COc1ccc(CNC(=O)C[C@@H]2C[C@@H]3c4cc(NS(=O)(=O)c5ccc(F)cc5)ccc4O[C@@H]3[C@@H](CO)O2)cc1 | inactive
CC(C)N(CCOc1c(Br)cc(/C=C/C(=O)NCCCOc2c(Br)cc(CCN(C)C)cc2Br)cc1Br)C(C)C | active
COc1ccc(S(=O)(=O)Nc2ccc3c(c2)C(=O)N([C@@H](C)CO)C[C@@H](C)[C@H](CN(C)S(=O)(=O)c2ccc(OC)cc2)O3)cc1 | inactive
C[C@H](CO)N1C[C@H](C)[C@@H](CN(C)C(=O)Nc2ccc(C(F)(F)F)cc2)Oc2ccc(NC(=O)Cc3ccccc3)cc2C1=O | inactive
C[C@H]1CN([C@@H](C)CO)C(=O)c2cc(NS(=O)(=O)c3ccccc3)ccc2O[C@H]1CN(C)S(C)(=O)=O | inactive
C[C@H](CO)N1C[C@H](C)[C@H](CN(C)Cc2ccc(C(=O)Nc3ccccc3N)cc2)Oc2c(NC(=O)NC3CCCCC3)cccc2C1=O | active
C[C@@H]1CCCCO[C@@H](CN(C)C(=O)c2ccccc2)[C@H](C)CN([C@H](C)CO)C(=O)c2cc(NC(=O)Nc3ccc(F)cc3)ccc2O1 | inactive
CC(C)NC(=O)N(C)C[C@H]1Oc2ccc(NC(=O)CCC(F)(F)F)cc2C(=O)N([C@@H](C)CO)C[C@H]1C | inactive
C[C@H](CO)N1C[C@H](C)[C@@H](CN(C)C(=O)Nc2cccc3ccccc23)OCCCC[C@H](C)Oc2ccc(NC(=O)c3ccccc3)cc2C1=O | inactive
CN1CCN(C(=O)C[C@H]2CC[C@@H]3[C@@H](COc4ccc(NC(=O)c5cscn5)cc4C(=O)N3C)O2)CC1 | inactive
COc1ccccc1C#Cc1cnc2c(c1)C(=O)N([C@H](C)CO)C[C@H](C)[C@H](CN(C)S(=O)(=O)c1cn(C)cn1)O2 | inactive
COc1ccc(S(=O)(=O)Nc2ccc3c(c2)C(=O)N([C@@H](C)CO)C[C@@H](C)[C@@H](CN(C)Cc2ccc(Oc4ccccc4)cc2)O3)cc1 | active
C[C@H]1CN([C@@H](C)CO)S(=O)(=O)c2ccc(C#Cc3ccc(F)cc3)cc2O[C@H]1CN(C)S(=O)(=O)c1ccc(F)cc1 | inactive
C[C@H](CO)N1C[C@H](C)[C@@H](CN(C)C(=O)Nc2ccc3c(c2)OCO3)Oc2ccc(NC(=O)Nc3cccc4ccccc34)cc2CC1=O | inactive
COc1cc(OC)nc(N=CNO)n1 | inactive
CC[C@H]1OC(=O)[C@H](C)[C@@H](O[C@H]2C[C@@](C)(OC)[C@@H](O)[C@H](C)O2)[C@H](C)[C@@H](O[C@@H]2O[C@H](C)C[C@H](N(C)C)[C@H]2O)[C@](C)(OC)C[C@@H](C)C(=O)[C@H](C)[C@@H](O)[C@]1(C)O | inactive
C[C@@H]1CN([C@@H](C)CO)C(=O)c2cc(C#CC3(O)CCCC3)cnc2O[C@H]1CN(C)C(=O)Cc1ccncc1 | inactive
COc1ccc(S(=O)(=O)N(C)C[C@H]2OCCCC[C@H](C)Oc3ccc(NS(=O)(=O)c4ccc(Cl)cc4)cc3C(=O)N([C@@H](C)CO)C[C@H]2C)cc1 | inactive
COc1ccc2c3c(n(c2c1)C)[C@H](CO)N(C[C@]13CCN(CC1)C(=O)Nc1cccc(c1)F)C(=O)CN1CCOCC1 | inactive
CC(C)CN1C[C@@H]2CCNCC[C@H]2S1(=O)=O | inactive

SMILES | cytotoxicity call
COC(=O)C(CC#Cc1ccc2c(c1)[C@]1(C(=O)N2)[C@H](c2ccc(OCCO)cc2)N2[C@H](c3ccccc3)[C@H](c3ccccc3)OC(=O)[C@H]2[C@@H]1C(=O)Nc1nc2ccccc2s1)C(=O)OC | inactive
C[C@@H]1CN([C@H](C)CO)C(=O)c2cccc(NC(=O)C3CCCCC3)c2O[C@H]1CN(C)C(=O)Nc1ccc(C(F)(F)F)cc1 | inactive
C[C@H]1CCCCO[C@H](CN(C)S(=O)(=O)c2cn(C)cn2)[C@@H](C)CN([C@@H](C)CO)C(=O)c2cc(NS(=O)(=O)c3ccc(F)cc3)ccc2O1 | inactive
N[C@@H](Cc1ccc(F)cc1)C(=O)O | inactive
O=C(C[C@@H]1C[C@@H]2c3cc(NC(=O)Cc4ccncc4)ccc3O[C@@H]2[C@H](CO)O1)NCc1cccc(F)c1 | inactive
C[C@@H]1CN([C@H](C)CO)C(=O)Cc2cc(NC(=O)CCCCCC(=O)Nc3ccccc3N)ccc2O[C@H]1CN(C)S(=O)(=O)c1cn(C)cn1 | inactive
C[C@@H]1CN([C@H](C)CO)C(=O)c2cc(NC(=O)Nc3ccc(F)cc3)ccc2O[C@@H](C)CCCCO[C@@H]1CN(C)S(=O)(=O)c1ccccc1 | inactive
C[C@@H]1CN([C@H](C)CO)C(=O)c2cc(NC(=O)c3ccccc3)ccc2O[C@@H](C)CCCCO[C@@H]1CN(C)C(=O)Cc1ccccc1 | inactive
OCCCn1cnnc1 | inactive
Cc1ccc(S(=O)(=O)Nc2ccc3c(c2)C(=O)N([C@@H](C)CO)C[C@H](C)[C@H](CN(C)C(=O)CCC(F)(F)F)OCCCC[C@@H](C)O3)cc1 | inactive
c1ccc2[nH]c(-c3ccncc3)nc2c1 | inactive
C[C@@H]1CN([C@H](C)CO)S(=O)(=O)c2ccc(C#Cc3ccccc3)cc2O[C@H]1CN(C)C(=O)CN(C)C | active
COc1ccc(NC(=O)Nc2ccc3c(c2)CC(=O)N([C@H](C)CO)C[C@H](C)[C@H](CN(C)Cc2ccc(C(F)(F)F)cc2)O3)cc1 | active
COC(=O)[C@H](Cc1ccccc1)NC(=O)[C@@H](N)CC(=O)O | inactive
Cc1ccc(CNc2ccc3c(c2)ncn3C2CCCCC2)cc1 | inactive
O=C(C[C@H]1C[C@H]2c3cc(NC(=O)Nc4ccc(C(F)(F)F)cc4)ccc3O[C@H]2[C@@H](CO)O1)NCCc1ccccc1 | inactive
COc1ccc(C[C@H](NC(=O)[C@H](C)NC(=O)CN2CCOCC2)C(=O)N[C@@H](Cc2ccccc2)C(=O)[C@@]2(C)CO2)cc1 | active
COc1ccc(S(=O)(=O)N(C)C[C@H]2Oc3ccc(NS(=O)(=O)c4ccc(F)cc4)cc3CC(=O)N([C@H](C)CO)C[C@@H]2C)cc1 | inactive
Cc1c(C)n2c3c(=O)n(C)c(=O)n(C)c3nc2n1CCO | inactive
C[C@@H]1CN([C@@H](C)CO)C(=O)CCCn2nncc2CO[C@@H]1CN(C)C(=O)C1CC1 | inactive
C[C@H](CO)N1C[C@H](C)[C@@H](CN(C)C(=O)Nc2cccc3ccccc23)OCCCC[C@H](C)Oc2ccc(NS(=O)(=O)c3cccs3)cc2C1=O | active

SMILES | cytotoxicity call
C[C@@H]1CCCCO[C@H](CN(C)C(=O)C2CCCCC2)[C@H](C)CN([C@H](C)CO)C(=O)c2cc(NC(=O)NC3CCCCC3)ccc2O1 | inactive
COc1ccc(S(=O)(=O)N(C)C[C@@H]2Oc3ccc(NS(=O)(=O)c4ccc(F)cc4)cc3C(=O)N([C@@H](C)CO)C[C@H]2C)cc1 | inactive
CC1(C)OC(=O)C2(C(=O)O1)[C@@H](c1ccc(-c3ccc(C(F)(F)F)cc3)cc1)CC(=O)C[C@H]2c1ccccc1 | inactive
C[C@@H]1CN([C@H](C)CO)C(=O)c2cc(NS(=O)(=O)c3ccc(Cl)cc3)ccc2O[C@@H]1CN(C)Cc1ccc(C(F)(F)F)cc1 | active
Cn1cnc(S(=O)(=O)N2C[C@H](O)COC[C@H]3O[C@@H](CC(=O)NCc4cc(F)cc(F)c4)CC[C@@H]32)c1 | inactive
C[C@H](CO)N1C[C@H](C)[C@H](CN(C)Cc2ccc(C(=O)Nc3ccccc3N)cc2)Oc2c(NC(=O)Nc3ccccc3)cccc2C1=O | inactive
O=S(=O)(NCC[C@H]1CC[C@@H](NS(=O)(=O)c2ccccc2Cl)[C@H](CO)O1)c1ccc(F)cc1 | inactive
Cc1nc(CCO)cs1 | inactive
C[C@H]1CN([C@@H](C)CO)C(=O)CCCn2cc(nn2)CO[C@H]1CN(C)S(C)(=O)=O | inactive
O=C(C[C@@H]1CC=CCC[C@@H](Cc2ccc(F)cc2)C(=O)OCCNC1=O)N[C@@H](CO)Cc1ccccc1 | inactive
C[C@@H]1CN([C@@H](C)CO)S(=O)(=O)c2ccc(-c3cccnc3)cc2O[C@H]1CN(C)C(=O)c1cccc(F)c1 | inactive
C[C@@H]1CN([C@@H](C)CO)C(=O)c2cccc(NC(=O)CCCCCC(=O)Nc3ccccc3N)c2O[C@@H]1CN(C)Cc1ccc(-c2ccccc2)cc1 | inactive
C[C@@H]1CCCCO[C@@H](CN(C)CC2CCCCC2)[C@@H](C)CN([C@@H](C)CO)C(=O)c2cc(NC(=O)Cc3ccccc3)ccc2O1 | inactive
COc1ccc(S(=O)(=O)N(C)C[C@H]2Oc3ccc(NC(=O)Cc4ccccc4)cc3CC(=O)N([C@@H](C)CO)C[C@@H]2C)cc1 | inactive
C[C@@H]1CCCCO[C@@H](CN(C)Cc2ccc(C(F)(F)F)cc2)[C@@H](C)CN([C@H](C)CO)C(=O)c2cc(NS(=O)(=O)c3ccc(Cl)cc3)ccc2O1 | active
CNC(=O)Cn1c(=O)c2c(OC)ccnc2n(C)c1=O | inactive
C[C@H](CO)N1C[C@H](C)[C@@H](CN(C)C(=O)Nc2ccc(F)cc2)OCc2ccccc2-c2c(n(C)c3ccccc23)C1=O | inactive
C[C@@H]1CN([C@H](C)CO)C(=O)Cc2cc(NS(=O)(=O)c3cccs3)ccc2O[C@H]1CN(C)Cc1ccc(Cl)c(Cl)c1 | inactive
C[C@@H]1CCCCO[C@@H](CN(C)CC2CC2)[C@@H](C)CN([C@H](C)CO)C(=O)c2cc(NC(=O)Nc3ccc(C(F)(F)F)cc3)ccc2O1 | active
C[C@@H]1CN([C@H](C)CO)C(=O)c2cc(NC(=O)Nc3ccc(F)cc3)ccc2O[C@@H](C)CCCCO[C@@H]1CN(C)S(=O)(=O)c1ccc(F)cc1 | inactive
